Among the data in PubChem BioAssay AID640 (Columbia University Molecular Screening Center, 2007) are inhibition values, retold here.

The campaign covered roughly 96,000 compounds. About 200 (0.21%) were called active.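 How the source made its calls: active means inhibition at 2 µM at or above a set limit, the screen mean plus 3 SD (cut at about 24% in these data); inactive means the rest.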 The list comes from a sample in which actives are over-represented; it also holds similar structures and randomly drawn compounds.

Tyrosine-protein phosphatase non-receptor type 22 (Homo sapiens), sequence (Q9Y2R2 whole entry, looked up, the tested form may be a part): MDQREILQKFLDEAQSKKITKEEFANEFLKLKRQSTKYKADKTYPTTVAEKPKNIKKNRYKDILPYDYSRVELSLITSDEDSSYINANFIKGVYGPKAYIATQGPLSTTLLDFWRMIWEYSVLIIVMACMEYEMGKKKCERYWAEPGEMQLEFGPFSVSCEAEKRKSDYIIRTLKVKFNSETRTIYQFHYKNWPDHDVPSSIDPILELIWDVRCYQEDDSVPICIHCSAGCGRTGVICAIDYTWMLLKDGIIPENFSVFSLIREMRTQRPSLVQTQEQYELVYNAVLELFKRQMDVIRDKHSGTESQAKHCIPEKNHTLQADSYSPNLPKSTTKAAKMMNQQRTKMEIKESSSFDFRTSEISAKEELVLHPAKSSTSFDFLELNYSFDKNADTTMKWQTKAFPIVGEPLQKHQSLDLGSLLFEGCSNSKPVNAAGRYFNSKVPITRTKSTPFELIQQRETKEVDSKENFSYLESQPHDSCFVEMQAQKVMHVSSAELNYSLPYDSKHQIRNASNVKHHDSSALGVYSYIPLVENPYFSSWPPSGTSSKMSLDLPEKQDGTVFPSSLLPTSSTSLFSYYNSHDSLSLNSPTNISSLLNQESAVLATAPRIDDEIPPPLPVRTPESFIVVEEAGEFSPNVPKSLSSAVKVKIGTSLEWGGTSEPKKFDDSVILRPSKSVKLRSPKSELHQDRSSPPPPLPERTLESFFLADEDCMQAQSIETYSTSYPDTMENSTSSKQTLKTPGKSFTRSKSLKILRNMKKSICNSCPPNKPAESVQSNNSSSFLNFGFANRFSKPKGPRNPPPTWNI

This assay addresses Tyrosine-protein phosphatase non-receptor type 22 (Homo sapiens) (UniProt Q9Y2R2). Kind of assay: PTPN22 phosphatase inhibitors, primary screen, biochemical, DiFMUP fluorescence, 2 µM (AID 640).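 Further: 0% = DMSO with enzyme and 100% = enzyme fully blocked by orthovanadate.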 Conditions: recombinant LYP catalytic domain, at 2 µM, stronger effect = higher value.
For `COc1ccc2oc(=O)c(C(=O)NCc3ccccn3)cc2c1`, the inhibition (as a rule, the change of the read-out against control, counted positive when it falls) was -1.3% (inactive).

As for `CCCCNC(=O)C1(c2ccc(OC)cc2)CCOCC1`, the inhibition was 6.4% (inactive).

As to `COc1ccc(CNCCCO)cc1OC`, the inhibition is 2.8% (inactive).

In the case of `CSc1cc(C)n(-c2ccccc2C)c(=S)c1C(C)=O`, the inhibition was -1.3% (inactive).

In the case of `Cc1ccc2c(Cl)c(C(=O)NCCCn3ccnc3)sc2c1`, the inhibition was -1.4% (inactive).

With `CC(=O)NC1(c2cccc(F)c2)CCN(CC(=O)NC(C)C)CC1`, the inhibition was -6.7% (inactive).

As for `O=C(/C=C/c1ccccc1)N/C(=C/c1ccccc1)C(=O)Nc1ccccc1O`, the inhibition was 10% (inactive).

Regarding `CC(C)(C)C(=O)Nc1ccc(C(=O)N/N=C/c2ccccc2OC(=O)c2ccc(Cl)cc2Cl)cc1`, the inhibition is 13% (inactive).

For `Cc1cc(=O)oc2cc(OCC3CC(c4ccccc4Cl)=NO3)ccc12` (configuration not stated), the inhibition was 0.4% (inactive).

For the molecule `O=C(NCCCCc1ccccc1)C1CC(c2ccc([N+](=O)[O-])cc2)=NO1` (configuration not stated), the inhibition is -3.2% (inactive).

`COc1ccc(CCN2C(=O)C3CC=C(C)CC3C2=O)cc1OC` (configuration not stated): the inhibition was 3.1% (inactive).

Take `C=CCOc1c2ccc(C(=O)N(CC)c3ccc(OC)cc3)cc2nn1C`: the inhibition is 1.1% (inactive).

On to `Cn1c(=O)c2c(SCC(=O)N3CCOCC3)nc(C3CC3)nc2n(C)c1=O`, for which the inhibition is 4% (inactive).

Consider `C=CCOC(=O)C1=C(C)NC(SCC(=O)OCC)=C(C#N)C1c1ccc(C)cc1` (configuration not stated), for which the inhibition was -1.5% (inactive).

`C=CCn1c(-c2ccc(Cl)cc2)ccc(C#N)c1=O`: the inhibition is 8.4% (inactive).

Take `CCNc1nc(NC(C)C)nc(OCCOC(=O)c2ccccc2)n1`: the inhibition is -0.4% (inactive).

As for `c1ccc(CSc2ncnc3c2sc2nc(N4CCOCC4)c4c(c23)CCCC4)cc1`, the inhibition was 10.1% (inactive).

Take `CCOC(=O)C1=C(CSc2nnnn2C)N(C)C(=O)NC1c1ccccc1` (configuration not stated): the inhibition was 6.4% (inactive).

As to `Cc1ccc(OCC(=O)Nc2cccc3c2CCCC3)cc1C`, the inhibition is 10% (inactive).

Turning to `CCn1nc(C)c(NC(=O)/C=C/c2ccc(OC)c(COc3ccc(Br)cc3)c2)c1C`, the inhibition is 13.3% (inactive).

`CC1=NN(C(C)C)C(=O)C1`: the inhibition was 1.5% (inactive).

Consider `CCOCCCNC(=O)C(NC(=O)c1ccc(=O)[nH]c1)c1ccc(C)cc1` (configuration not stated), for which the inhibition was 3% (inactive).

For the molecule `Oc1ccc2ccc3cccc[n+]3c2c1`, the inhibition is 2.8% (inactive).

As for `COC(=O)c1c(CCl)noc1C(=O)NC(C)C`, the inhibition was -0.4% (inactive).

On to `Cc1csc2ncc(C(=O)N(Cc3ccccc3)c3ccccn3)c(=O)n12`, for which the inhibition is -3.8% (inactive).

For `O=C(Nc1ccc2sc3ccccc3c(=O)c2c1)c1ccccc1Cl`, the inhibition is 1.6% (inactive).

Consider `Cn1nc(C(F)(F)F)c2cc(NC(=O)OCC(C)(C)C)sc21`, for which the inhibition is -3.4% (inactive).
